Assay results published in PubChem BioAssay (NCI).
This is part of a sample that, as a whole, favours compounds with a hit. Of some 79,000 tested, about 15% had one in any assay. Activity calls are given as the source filed them. Rule as the data show it: active = growth inhibition above about 70%; inactive = the rest.

Columns and labels:
[1] = NCI Yeast Anticancer Drug Screen. Data for the rad50 strain (AID 155);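 also: 0% = growth of vehicle-only cultures of the same strain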; conditions: S. cerevisiae rad50 strain growth inhibition, active compounds read high
Procedure, shortened: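 Cells are treated with compound, grown, and their growth is then scored against vehicle-only cultures of the same repair-deficient yeast strain.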

[2] = NCI Yeast Anticancer Drug Screen. Data for the mec2-1 strain (AID 157); conditions: S. cerevisiae mec2-1 strain, active compounds read high
Procedure, shortened: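 Using mec2-1 yeast: add compound, measure growth, express inhibition versus vehicle-treated cultures.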

[3] = NCI Yeast Anticancer Drug Screen. Data for the sgs1 mgt1 strain (AID 161);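 also: 0% = growth of cultures given vehicle only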; conditions: S. cerevisiae sgs1 mgt1 strain, active compounds read high
Procedure, shortened: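 This yeast growth screen uses a strain with defined DNA-repair lesions; compound-treated growth is compared with vehicle-treated growth.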

[4] = NCI Yeast Anticancer Drug Screen. Data for the cln2 rad14 strain (AID 165);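 also: 0% = growth equal to vehicle treated cultures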; conditions: S. cerevisiae cln2 rad14 strain, active compounds read high
Procedure, shortened: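 Yeast strain cln2 rad14, bearing defects in cell cycle control and DNA repair, serves as the test system; values reflect growth inhibition compared with vehicle.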

[5] = NCI Yeast Anticancer Drug Screen. Data for the bub3 strain (AID 167); conditions: S. cerevisiae bub3 mutant strain, active compounds read high
Procedure, shortened: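 Part of a panel of yeast mutants defective in DNA damage repair or cell cycle regulation. Each strain is grown with compound, and inhibition is calculated relative to solvent-treated cultures.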

[6] = NCI Yeast Anticancer Drug Screen. Data for the mlh1 rad18 strain (AID 175); conditions: S. cerevisiae mlh1 rad18 strain growth inhibition, active compounds read high
Procedure, shortened: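 Steps: expose repair-defective yeast to compound; measure growth; express inhibition against vehicle-treated controls.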

[7] = at 5.0 µM (retest, dose inferred, filed as 0.5)
[8] = at 50.0 µM (retest, dose inferred, filed as 5.0)

Measured: growth inhibition

CCCCCC(C)(O)C#CC(C)(O)CCCCC (configuration not stated)
inactive: [1]; [7] 2% | [1]; at 50.0 µM 38.8% | [2]; [7] 5% | [2]; at 50.0 µM 4.55% | [3]; [7] 1% | [3]; at 50.0 µM 30.7% | [4]; [7] 5% | [5]; [7] 3% | [5]; at 50.0 µM 21.3% | [6]; [7] 2% | [6]; at 50.0 µM 26.7%
active: [1]; [8] 99% | [2]; [8] 99% | [3]; [8] 99% | [4]; [8] 98% | [4]; at 50.0 µM 75.7% | [5]; [8] 96% | [6]; [8] 99%

COc1ccc2c(c1)N=C(N)n1c(nc3ccccc31)S2
active: [3]; [8] 83% | [3]; at 50.0 µM 74.3%
inactive: [1]; [7] -1% | [1]; [8] 51% | [1]; at 50.0 µM 60.6% | [2]; [7] -6% | [2]; [8] 42% | [2]; at 50.0 µM 54.6% | [3]; [7] -10% | [4]; [7] -33% | [4]; [8] 34% | [4]; at 50.0 µM 36.1% | [5]; [7] -37% | [5]; [8] 36% | [5]; at 50.0 µM 69.7% | [6]; [7] -14% | [6]; [8] 57% | [6]; at 50.0 µM 56.8%

N#C/C(=C\NC(=S)C(N)=S)c1nc2ccccc2s1
inactive: [1]; [7] 21% | [2]; [7] 28% | [3]; [7] 7% | [4]; [7] 30% | [5]; [7] 22% | [6]; [7] 52%
active: [1]; [8] 97% | [1]; at 50.0 µM 88.1% | [2]; [8] 99% | [2]; at 50.0 µM 90.2% | [3]; [8] 97% | [3]; at 50.0 µM 89.2% | [4]; [8] 97% | [4]; at 50.0 µM 86.9% | [5]; [8] 98% | [5]; at 50.0 µM 87.8% | [6]; [8] 97% | [6]; at 50.0 µM 85.5%

O=C1NC(=S)S/C1=C\c1ccc(F)cc1
inactive: [1]; [7] -4% | [1]; [8] 6% | [2]; [7] 7% | [2]; [8] 15% | [3]; [7] 2% | [3]; [8] 22% | [4]; [7] -9% | [4]; [8] 1% | [4]; at 50.0 µM 64.8% | [5]; [7] -2% | [5]; [8] 0% | [5]; at 50.0 µM 57% | [6]; [7] -4% | [6]; [8] 4%
active: [1]; at 50.0 µM 76% | [2]; at 50.0 µM 85.7% | [3]; at 50.0 µM 74.1% | [6]; at 50.0 µM 80.3%

CCCCC(CC)CN1C(=O)C2C3C=CC(C3)C2C1=O (configuration not stated)
inactive: [1]; [7] -15% | [1]; [8] -20% | [1]; at 50.0 µM 32.5% | [2]; [7] -9% | [2]; [8] -20% | [2]; at 50.0 µM 19.1% | [3]; [7] -2% | [3]; [8] -9% | [3]; at 50.0 µM 39.2% | [4]; [7] 28% | [4]; [8] -49% | [4]; at 50.0 µM -4.45% | [5]; [7] 3% | [5]; [8] -26% | [5]; at 50.0 µM 39.1% | [6]; [7] -6% | [6]; [8] -15% | [6]; at 50.0 µM 7.15%

CC(=O)Nc1ccc(O)c(=O)cc1
active: [1]; [8] 96% | [1]; at 50.0 µM 90.6% | [2]; [8] 97% | [2]; at 50.0 µM 87.5% | [3]; [8] 96% | [3]; at 50.0 µM 96.1% | [4]; [8] 93% | [5]; [8] 93% | [6]; [8] 97% | [6]; at 50.0 µM 97.2%
inactive: [1]; [7] 18% | [2]; [7] 42% | [3]; [7] 27% | [4]; [7] 16% | [4]; at 50.0 µM 20.9% | [5]; [7] 23% | [5]; at 50.0 µM 53.9% | [6]; [7] 19%

COc1ccc(/C=C2\N=C(c3ccco3)OC2=O)cc1Br
inactive: [1]; [7] 16% | [1]; [8] 2% | [1]; at 50.0 µM -4.8% | [2]; [7] -17% | [2]; [8] -4% | [2]; at 50.0 µM 5.85% | [3]; [7] -1% | [3]; [8] 12% | [3]; at 50.0 µM 11% | [4]; [7] 30% | [4]; [8] 22% | [4]; at 50.0 µM 4.8% | [5]; [7] 5% | [5]; [8] 13% | [5]; at 50.0 µM 27.1% | [6]; [7] -7% | [6]; [8] -32% | [6]; at 50.0 µM 5.65%

O=C1C=C(c2ccccc2)O/C1=C/C(=O)c1ccc(Cl)cc1
active: [3]; at 50.0 µM 79%
inactive: [1]; [7] 32% | [1]; [8] 32% | [1]; at 50.0 µM 53.3% | [2]; [7] 32% | [2]; [8] 32% | [2]; at 50.0 µM 65.2% | [3]; [7] 40% | [3]; [8] 40% | [4]; [7] 11% | [4]; [8] 11% | [4]; at 50.0 µM 39.6% | [5]; [7] 16% | [5]; [8] 16% | [5]; at 50.0 µM 65% | [6]; [7] 32% | [6]; [8] 32% | [6]; at 50.0 µM 52.9%

CCCC(O)[C@@]1(CC)CC(C)C(O)(C2(C)C[C@H](C)[C@@H](C(CC)C(=O)C(C)[C@@H](O)[C@H](C)C3OC(O)(C(CC)C(=O)O)[C@@H](C)C(O)C3CC)O2)O1 (some centres not stated)
active: [6]; at 50.0 µM 85.9%
inactive: [1]; [7] -9% | [1]; [8] -13% | [1]; at 50.0 µM 14.7% | [2]; [7] -27% | [2]; [8] -13% | [2]; at 50.0 µM 23.1% | [3]; [7] -9% | [3]; [8] -6% | [3]; at 50.0 µM 23.3% | [4]; [7] 0% | [4]; [8] 28% | [4]; at 50.0 µM 29.3% | [5]; [7] -10% | [5]; [8] -14% | [5]; at 50.0 µM 25.9% | [6]; [7] -10% | [6]; [8] -8%
